Autofluor counter: flagged as autofluorescent in microsphere protease counterscreen | compound autofluorescence counterscreen, microsphere flow cytometry; stronger effect = higher value | fluorescence intensity (test concentration not listed) | 360,000 compounds, 3.1% hits; in the data active = fluorescence intensity above about 16000; inconclusive = no clear call, values can overlap the other calls
VHR inh abs: blocks human VHR1 dual specificity phosphatase; recombinant VHR phosphatase, pNPP absorbance; AID 1654; 290,000 compounds, 0.52% hits; P51452; inhibition, % at 13.3 µM; in the data active = inhibition above about 50%
Target sequence (P51452 whole entry, looked up): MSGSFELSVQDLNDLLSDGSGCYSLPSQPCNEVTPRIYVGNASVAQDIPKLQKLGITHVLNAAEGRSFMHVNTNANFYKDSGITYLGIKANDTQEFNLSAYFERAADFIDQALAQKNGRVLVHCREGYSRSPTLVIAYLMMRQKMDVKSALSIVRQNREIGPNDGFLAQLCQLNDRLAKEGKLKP
Anthrax LF inh2: anthrax lethal factor protease inhibition. multiplex microsphere protease cleavage assay, LF. 360,000 compounds, 0.12% hits. AID 588501. inhibition, % at 10 µM
BoNT F protease: BoNT F light chain protease inhibition | Multiplex microsphere protease cleavage assay, flow cytometry | inhibition, % at 10 µM | 360,000 compounds, 0.22% hits; in the data active = inhibition above about 35%, passing the limit was not always enough; inconclusive = no clear call, values can overlap the other calls
BoNT A protease: inhibitors of Botulinum neurotoxin A light chain protease. 360,000 compounds, 0.17% hits. multiplex microsphere protease substrate cleavage, flow cytometry. inhibition, % at 10 µM
MazEF act: activators of E. coli MazEF toxin-antitoxin RNase. 350,000 compounds, 0.32% hits. P0AE70. FAM/BHQ RNA-DNA oligo cleavage fluorescence, 5 h. activation, % at 20 µM; in the data active = activation above about 50%
Target sequence (P0AE70 whole entry, looked up): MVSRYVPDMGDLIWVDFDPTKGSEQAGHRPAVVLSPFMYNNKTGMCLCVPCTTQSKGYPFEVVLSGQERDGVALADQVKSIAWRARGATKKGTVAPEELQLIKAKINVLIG
Hits are given with their value; . = inactive; ? = inconclusive; / = no result given. Compounds with a hit are over-represented: about 4% of the library has one in this group of screens. Cut-off read from the data, not from the text of the source, unless noted: active = inhibition above about 30%; inconclusive = no clear call, values can overlap the other calls; inactive = below that.

SMILES | Autofluor counter | VHR inh abs | Anthrax LF inh2 | BoNT F protease | BoNT A protease | MazEF act
Cc1nnc(SCC(=O)NCc2ccco2)n1-c1ccccc1 | ? | . | . | . | . | .
CC(=O)Nc1ccc(S(=O)(=O)NCCC(=O)OCCN2C(=O)c3ccccc3C2=O)cc1 | . | . | . | . | . | .
COCCN1C(=O)C(CC(=O)Nc2ccc(C(C)=O)cc2)SC1=Nc1ccccc1 (stereo not drawn) | . | 57 | . | . | . | .
CC(COc1ccccc1)N1CCC(CO)(CCc2ccccc2)CC1 (stereo not drawn) | . | . | . | . | . | .
CCC(NC(=O)OC(C)(C)C)C(=O)Oc1cc(C)cc2oc(=O)c3c(c12)CCC3 (stereo not drawn) | 20994 | . | . | . | . | .
CC(C(=O)NCC1(c2ccccc2)CCCC1)N1CCOCC1 (stereo not drawn) | 23756 | . | . | . | . | .
CCC(=O)N1N=C(c2ccccc2)CC1c1ccc([N+](=O)[O-])cc1 (stereo not drawn) | . | . | . | . | . | .
CC(=O)Nc1ccccc1NC(=O)C(F)(F)F | 16513 | . | . | . | . | .
CCOc1ccc(C2C(C#N)=C(N)SC(N)=C2C#N)c(OCC)c1 | 22485 | . | . | ? | 44 | .
O=C(O)CCc1ccc(S(=O)(=O)NCCc2ccccc2)cc1 | 20869 | . | . | . | . | .
CC(C)CCNC(=O)c1ccc2c(c1)ncn2C1CCCCC1 | 19635 | . | . | . | . | .
O=C(COC(=O)CNC(=O)c1cccc([N+](=O)[O-])c1)Nc1cccc(S(=O)(=O)N2CCCCC2)c1 | . | . | . | . | . | .
O=C(OCCNc1ccc(C(F)(F)F)cc1[N+](=O)[O-])c1cc2ccccc2oc1=O | . | . | . | . | . | 251
O=c1c2ccccc2oc2nc(-c3ccco3)n(-c3ccccc3)c(=O)c12 | . | . | . | . | . | .
Cc1c(Cl)cccc1Nc1ccccc1C(=O)O | . | . | . | . | . | .
Cc1nc2cc(OCc3cc(C(=O)NC(C)c4cnn(C)c4)no3)ccc2s1 (stereo not drawn) | . | 51 | . | . | . | .
S=C(NCc1ccc2c(c1)OCO2)Nc1ccc(-c2nc3ccccc3[nH]2)cc1 | . | . | . | . | . | 50
Cc1cc(C)n2nc(C(=O)N3CCOCC3)nc2n1 | . | . | . | . | . | .
Cc1ccc(-c2nnn(CC(=O)N(c3cccc(O)c3)C(C(=O)NC(C)(C)C)c3cccs3)n2)o1 (stereo not drawn) | 16505 | . | . | . | . | .
Cc1noc(C)c1C(=O)OC(C)C(=O)N1CCc2ccccc21 (stereo not drawn) | . | / | . | . | . | .
O=C(OCC(=O)N1CCN(C(=O)c2ccco2)CC1)c1cc(-c2ccccc2)nc2ccccc12 | ? | . | . | . | . | .
CCOC(=O)c1sc(=S)n(-c2cc(F)ccc2F)c1N | 24008 | . | . | . | . | .
CCCn1c(-c2ccc(OC)cc2)nc2nc3ccccc3nc21 | 22319 | . | . | . | . | .
O=[N+]([O-])/C=C/c1cn(Cc2ccc(F)cc2)c2ccccc12 | . | . | 31.2 | . | 37.5 | .
C=CCNc1ccc(C(=O)O)cc1 | . | . | . | . | . | .
SMILES | Autofluor counter | VHR inh abs | Anthrax LF inh2 | BoNT F protease | BoNT A protease | MazEF act
O=c1ccnc(SCc2ccccc2Cl)[nH]1 | 16496 | . | . | . | . | .
CCCCn1c(=NC(=O)c2ccc3c(c2)OCO3)c(C#N)cc2c(=O)n3cccc(C)c3nc21 | . | . | 49.0 | 38.4 | 62.7 | .
CCc1nnc(SCC(=O)Nc2ccc(N3CCOCC3)cc2)o1 | . | . | . | . | . | .
CC(=O)N1CCCc2cc(S(=O)(=O)Nc3cccc(C)c3C)ccc21 | . | . | . | . | . | .
Cc1c(C(=O)Nc2ccncc2)oc2c1C(=O)CC(C)(C)C2 | 19786 | . | . | . | ? | .
Cc1ccc(-c2noc(CSc3nnc(-c4ccncc4)n3-c3ccc(C)cc3)n2)cc1 | 24919 | . | . | . | . | .
CC(Oc1ccccc1)C(=O)N1CCN=C1SCc1ccccc1F (stereo not drawn) | . | . | . | . | . | .
O=C(NCc1ccccc1)c1ccc(CS(=O)(=O)Cc2ccc(F)cc2)o1 | . | 59.8 | . | . | . | .
CC(C)NC(=S)NC1(C)CCS(=O)(=O)C1 (stereo not drawn) | . | . | . | . | . | .
CCN(CC)C(=O)c1ccc(COc2ccccc2Cl)cc1 | . | . | . | . | . | .
COc1ccccc1N1CCN(C(=O)Nc2cccc(Cl)c2)CC1 | 17904 | . | . | . | ? | .
CC(C)(C)OC(=O)N[C@@H](Cc1ccccc1)c1nnc(SCC(=O)O)o1 | . | . | . | . | . | .
COc1ccccc1N1CCN(C(c2cccs2)C(C)NS(=O)(=O)c2ccccc2)CC1 (stereo not drawn) | . | . | . | . | . | .
CN(CC(=O)Nc1ccc(Cl)cc1)C(=O)COc1ncnc2ccccc12 | . | / | . | . | . | .
Cc1cc(C)cc(C(=O)N2CCN(Cc3ccc4c(c3)OCO4)CC2)c1 | / | . | / | / | / | .
COC(=O)CSC(C(=O)Nc1ccc(C)c(C)c1)c1ccccc1 (stereo not drawn) | 22778 | . | . | . | . | .
Cc1ccc(C(=O)CSc2nc3ccccc3c(=O)[nH]2)cc1 | 21593 | . | . | . | . | .
N#Cc1ccc(COC(=O)c2cccnc2Cl)cc1 | . | 59.1 | . | . | . | .
O=[N+]([O-])c1cc(/C=N/O)ccc1SCc1ccccc1Cl | . | 53 | . | . | . | .
O=C1Cc2ccccc2C(c2ccccc2)N1 (stereo not drawn) | . | . | . | . | . | .
CCOC(=O)C1=C(C)NC2=C(C1c1ccc([N+](=O)[O-])cc1)S(=O)(=O)c1ccccc12 (stereo not drawn) | 17917 | . | . | . | ? | .
CCc1ccc(/C=N/NC(=O)Cc2ccc(OC)c(OC)c2)s1 | . | . | . | . | . | .
CCn1cc(C(C)NC(=O)COc2ccc(Cl)cc2C)c(C)n1 (stereo not drawn) | 23870 | . | . | . | . | .
CC1=NN(c2ccc(Br)cc2)C(=O)/C1=C/c1ccc(-c2ccccc2C(=O)O)o1 | / | . | / | / | / | .
Cc1nn(CCC(=O)NNC(=S)Nc2ccc(F)cc2)c(C)c1[N+](=O)[O-] | 22117 | . | . | . | . | .
Cc1cccc(Nc2nc(N)nc(CN3CCN(c4ccccc4)CC3)n2)c1 | 23528 | . | . | . | ? | .
Cc1[nH]c(C)c(S(=O)(=O)NCCc2ccccc2)c1C(=O)N1CCCC1 | . | . | . | . | . | .
